Source: PubChem BioAssay (NCATS)
Records with an inconclusive call do not appear. Where a call stands in place of a potency, no number is given. The source made the active and inactive calls. The call rests on the fitted dose curve; in most records, active means well fitted inhibition curve with a large enough effect; inconclusive means small, poorly fitted or top-dose-only effect; inactive means flat fitted curve, though single readings scatter.

Each compound was assayed on Zika virus NS2B-NS3 protease (assay: Primary screen GU AMC qHTS for Zika virus inhibitors (AID 1347154; further: nearly all actives have a fitted effect of over 70% in size)). Settings: Zika NS2B-NS3 unlinked protease, AMC fluorogenic substrate; series mostly up to 54.1 µM.
Outline: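 Unlinked Zika NS2B hydrophilic domain/NS3 protease domain noncovalent complex (25 nM final) in 10 mM Tris-HCl pH 8.0, 0.01% Tween 20, with AMC peptide substrate. Fluorescence (ex 340, em 450 nm) change over 15 min, room temperature; percent inhibition fitted to 4-parameter Hill equation.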

Question: Which Potency does the source give for `CCC(C)C(C)(COC(N)=O)COC(N)=O` (stereo not given) here?
Answer: Its Potency is “inactive”.

Question: `CCN[C@@H](C)Cc1ccccc1` was tested. Which Potency did it give?
Answer: Its Potency is “inactive”.

Question: How did the Potency turn out when `C[C@H]1[C@@H]2Cc3ccc(O)cc3[C@@]1(C)CCN2C` was run?
Answer: Its Potency is “inactive”.

Question: Which Potency does the source give for `C[C@]12CC[C@H]3[C@@H](CCC4=CC(=O)CC[C@@H]43)[C@@H]1CC[C@@H]2OC(=O)CCC1CCCCC1` here?
Answer: The Potency was “inactive”.

Question: How did the Potency turn out when `CN1CC[C@]23c4c5ccc(O)c4O[C@H]2[C@@H](O)CC[C@H]3[C@H]1C5` was run?
Answer: Its Potency is “inactive”.

Question: For `CN(C)CCc1c[nH]c2cccc(OP(=O)(O)O)c12`, which Potency is on record?
Answer: Its Potency is “inactive”.

Question: With `O=[N+]([O-])O[C@H]1CO[C@H]2[C@@H]1OC[C@H]2O[N+](=O)[O-]` as the compound, how does the Potency read?
Answer: The Potency was “inactive”.

Question: How did the Potency turn out when `CCN[C@@H](C)Cc1cccc(C(F)(F)F)c1` was run?
Answer: The Potency was “inactive”.

Question: How did the Potency turn out when `NC(=O)CS(=O)C(c1ccccc1)c1ccccc1` (stereo not given) was run?
Answer: The Potency was “inactive”.

Question: With `Oc1ccc(Cl)cc1` as the compound, how does the Potency read?
Answer: Its Potency is “inactive”.

Question: `C[C@@H]1CC2=CC(=O)CC[C@@H]2[C@H]2CC[C@@]3(C)[C@@H](CC[C@]3(C)O)[C@@H]21` was tested. Which Potency did it give?
Answer: The Potency was “inactive”.

Question: With `C[N+]1(CCF)[C@@H]2CC[C@H]1CC(OC(=O)C(O)(c1ccccc1)c1ccccc1)C2` (stereo not given in full) as the compound, how does the Potency read?
Answer: Its Potency is “inactive”.

Question: Which Potency does the source give for `O=C1OC(CCN2CCCCC2)OC1(c1ccccc1)c1ccccc1` (stereo not given) here?
Answer: The Potency was “inactive”.

Question: Which Potency does the source give for `COc1cc(OC)c(OC)cc1C=O` here?
Answer: Its Potency is “inactive”.

Question: For `COc1cc(CC(C)N)cc(OC)c1OC` (stereo not given), which Potency is on record?
Answer: The Potency was “inactive”.
